Of roughly 8,800 targets only a part is listed; those with a hit were picked by preference. About 0.5% of all pairs of compound and target were hits. Unmarked numbers belong to inactive results.
Key:
Experiment in all cases: log2 fold change, soluble protein after heating vs DMSO (PISA); higher = thermal stabilisation; K562 lysate, 10 uM; active = over 0.2 and 3.5 SD of the protein, either way, in both replicates (recomputed)
erlotinib = compound: C#Cc1cccc(Nc2ncnc3cc(OCCOC)c(OCCOC)cc23)c1 [erlotinib]
Outline: (§1)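 Values give the log-two fold change in thermal stability against solvent controls, from duplicates. Crude K562 extract at 1 mg/mL protein, made by dounce homogenisation in PBS pH 7.4 with 1 mM MgCl2, was treated with 10 μM compound for 30 min. After 3 min heating across 48°C-58°C, aliquots were pooled, adjusted to 0.5% NP-40 at 4°C and centrifuged at 21,000xg for 90 min. The supernatant was measured by TMTpro 16plex LC-MS/MS with channel sums equalised.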

[1] = compound: C/C(=N\NC(=O)C1=CC(=CC=C1)S(=O)(=O)N2CCOCC2)/C3=C(C=CC(=C3)Cl)O
Outline: as §1

[2] = compound: C1=CC(=CC=C1C2=NC3=C(N2)C=C(C=C3)C(=O)N)OC4=CC=C(C=C4)Cl
Outline: as §1

[3] = compound: C1=CC2=C(C=CC(=C2)/C=C\3/C(=O)NC(=NCC4=CC=CS4)S3)N=C1
Outline: as §1

[4] = compound: C1=CC2=NC=CN=C2C=C1/C=C/3\C(=O)NC(=O)S3
Outline: as §1

[5] = compound: C1=CC=C(C=C1)C2=NC(=C(N2)C3=CC=NC=C3)C4=CC(=C(C=C4)Cl)O
Outline: as §1

[6] = compound: C1=CC=C2C(=C1)C3=NNC4=CC=CC(=C43)C2=O
Outline: as §1

[7] = compound: C1CCN(C1)C(=O)NC2=CC=CC(=C2)NC3=NC=C(C(=N3)NCCC4=CN=CN4)Br
Outline: as §1

[8] = compound: C1CN(CCC1(CC2=CC=C(C=C2)Cl)N)C3=NC=NC4=C3C=CN4
Outline: as §1

IRAK-1-4 Inhibitor I = compound: C1COCCN1CCN2C3=CC=CC=C3N=C2NC(=O)C4=CC(=CC=C4)[N+](=O)[O-] [IRAK-1-4 Inhibitor I]
Outline: as §1

ibrutinib = compound: C=CC(=O)N1CCC[C@@H](n2nc(-c3ccc(Oc4ccccc4)cc3)c3c(N)ncnc32)C1 [ibrutinib]
Outline: as §1

[9] = compound: CC(=O)c1cnc2ccc(-c3cc(Cl)c(O)c(Cl)c3)nc2c1N[C@H]1CC[C@H](CN(C)C)CC1
Outline: as §1

ralimetinib = compound: CC(C)(C)Cn1c(N)nc2ccc(-c3[nH]c(C(C)(C)C)nc3-c3ccc(F)cc3)nc21 [ralimetinib]
Outline: as §1

[10] = compound: CC(C)(O)CC(=O)NCCn1ccc2ncnc(Nc3ccc(Oc4cccc(C(F)(F)F)c4)c(Cl)c3)c21
Outline: as §1

[11] = compound: CC(C)C1=C2N=C(C=C(N2N=C1)NCC3=CC=CC=C3)NCCCCCCN
Outline: as §1

[12] = compound: CC1=C(C(CC(=O)N1)C2=CC=C(C=C2)C(F)(F)F)C(=O)NC3=C(C=C4C(=C3)C=NN4)F
Outline: as §1

[13] = compound: CC1=C(C2=C(C=C1)C(=O)C3=CC=CC=C3N2CCCN)C
Outline: as §1

[14] = compound: CC1=C(C=C(C=C1)NC(=O)C2=CC(=CC=C2)C(C)(C)C#N)NC3=CC4=C(C=C3)N=CN(C4=O)C
Outline: as §1

[15] = compound: CC1=C(C=C(C=C1)NC(=O)C2=CC(=CC=C2)N(C)C)NC(=O)C3=CC=C(C=C3)O
Outline: as §1

[16] = compound: CC1=CC=C(C=C1)SC2=C3C=C(SC3=CN=C2)C(=O)N
Outline: as §1

Sequence of UniProt Q8WVK7 (Q8WVK7 whole entry, looked up): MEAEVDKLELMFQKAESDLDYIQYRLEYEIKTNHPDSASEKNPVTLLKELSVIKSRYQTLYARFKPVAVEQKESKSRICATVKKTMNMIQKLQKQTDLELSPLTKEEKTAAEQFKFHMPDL
Sequence of UniProt Q86XZ4 (Q86XZ4 whole entry, looked up): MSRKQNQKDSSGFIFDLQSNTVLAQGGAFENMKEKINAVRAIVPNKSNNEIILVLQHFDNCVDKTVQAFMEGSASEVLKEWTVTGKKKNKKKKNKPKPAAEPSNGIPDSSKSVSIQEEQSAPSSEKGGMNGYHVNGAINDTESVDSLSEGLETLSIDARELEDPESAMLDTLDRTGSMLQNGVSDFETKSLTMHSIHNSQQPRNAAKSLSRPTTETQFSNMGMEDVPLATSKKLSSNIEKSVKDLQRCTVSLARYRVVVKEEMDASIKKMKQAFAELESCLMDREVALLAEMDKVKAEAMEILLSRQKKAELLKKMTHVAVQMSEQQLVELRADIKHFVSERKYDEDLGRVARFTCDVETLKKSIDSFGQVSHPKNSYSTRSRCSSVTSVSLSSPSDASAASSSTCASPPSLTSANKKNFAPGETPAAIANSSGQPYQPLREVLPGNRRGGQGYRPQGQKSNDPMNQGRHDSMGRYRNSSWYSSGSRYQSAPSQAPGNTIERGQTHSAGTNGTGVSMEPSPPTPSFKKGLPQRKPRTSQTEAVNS
Sequence of UniProt P19623 (P19623 whole entry, looked up): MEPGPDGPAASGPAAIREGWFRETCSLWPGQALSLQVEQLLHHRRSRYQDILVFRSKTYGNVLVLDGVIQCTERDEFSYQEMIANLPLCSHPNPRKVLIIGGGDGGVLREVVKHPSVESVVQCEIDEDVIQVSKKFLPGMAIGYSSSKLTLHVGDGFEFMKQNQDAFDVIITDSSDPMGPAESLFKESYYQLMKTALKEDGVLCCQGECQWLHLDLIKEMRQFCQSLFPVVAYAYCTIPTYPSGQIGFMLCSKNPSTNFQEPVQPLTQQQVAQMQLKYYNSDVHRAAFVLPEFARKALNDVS
Sequence of UniProt Q86US8 (Q86US8 whole entry, looked up): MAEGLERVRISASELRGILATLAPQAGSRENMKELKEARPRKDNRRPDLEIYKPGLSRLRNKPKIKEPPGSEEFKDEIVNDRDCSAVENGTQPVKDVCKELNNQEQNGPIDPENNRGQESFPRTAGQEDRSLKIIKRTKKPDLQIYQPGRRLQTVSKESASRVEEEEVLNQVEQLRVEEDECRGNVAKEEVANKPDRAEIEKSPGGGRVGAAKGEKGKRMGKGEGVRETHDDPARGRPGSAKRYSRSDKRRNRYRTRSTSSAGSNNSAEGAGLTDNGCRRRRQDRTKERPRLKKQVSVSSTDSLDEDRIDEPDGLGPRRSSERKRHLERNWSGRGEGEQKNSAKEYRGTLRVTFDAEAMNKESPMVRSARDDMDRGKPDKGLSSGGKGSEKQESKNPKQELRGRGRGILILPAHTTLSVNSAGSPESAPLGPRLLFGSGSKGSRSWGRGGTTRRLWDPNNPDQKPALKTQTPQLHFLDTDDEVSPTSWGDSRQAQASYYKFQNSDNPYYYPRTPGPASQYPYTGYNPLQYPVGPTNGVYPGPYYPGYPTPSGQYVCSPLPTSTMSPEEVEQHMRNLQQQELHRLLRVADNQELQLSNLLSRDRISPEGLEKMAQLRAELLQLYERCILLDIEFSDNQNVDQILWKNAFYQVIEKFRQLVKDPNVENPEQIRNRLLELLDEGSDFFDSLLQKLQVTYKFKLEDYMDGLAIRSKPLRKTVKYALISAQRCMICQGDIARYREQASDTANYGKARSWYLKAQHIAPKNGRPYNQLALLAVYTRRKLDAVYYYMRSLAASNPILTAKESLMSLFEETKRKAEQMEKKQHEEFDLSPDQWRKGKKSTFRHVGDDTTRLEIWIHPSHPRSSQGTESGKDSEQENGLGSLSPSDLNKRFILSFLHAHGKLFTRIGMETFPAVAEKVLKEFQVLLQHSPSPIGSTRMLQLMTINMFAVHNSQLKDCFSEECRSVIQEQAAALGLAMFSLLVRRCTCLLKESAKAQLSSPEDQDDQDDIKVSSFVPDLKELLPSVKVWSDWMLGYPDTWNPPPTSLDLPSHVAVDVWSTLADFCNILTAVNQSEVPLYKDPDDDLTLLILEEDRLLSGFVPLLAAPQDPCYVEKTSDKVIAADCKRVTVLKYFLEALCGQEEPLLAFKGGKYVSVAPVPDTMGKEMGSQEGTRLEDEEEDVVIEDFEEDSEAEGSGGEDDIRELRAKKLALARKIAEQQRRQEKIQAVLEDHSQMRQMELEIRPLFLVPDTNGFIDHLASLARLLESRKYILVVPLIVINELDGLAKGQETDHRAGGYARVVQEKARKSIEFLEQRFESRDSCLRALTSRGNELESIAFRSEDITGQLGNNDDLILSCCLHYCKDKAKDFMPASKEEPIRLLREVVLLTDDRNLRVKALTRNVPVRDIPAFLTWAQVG
Sequence of UniProt Q6NXT6 (Q6NXT6 whole entry, looked up): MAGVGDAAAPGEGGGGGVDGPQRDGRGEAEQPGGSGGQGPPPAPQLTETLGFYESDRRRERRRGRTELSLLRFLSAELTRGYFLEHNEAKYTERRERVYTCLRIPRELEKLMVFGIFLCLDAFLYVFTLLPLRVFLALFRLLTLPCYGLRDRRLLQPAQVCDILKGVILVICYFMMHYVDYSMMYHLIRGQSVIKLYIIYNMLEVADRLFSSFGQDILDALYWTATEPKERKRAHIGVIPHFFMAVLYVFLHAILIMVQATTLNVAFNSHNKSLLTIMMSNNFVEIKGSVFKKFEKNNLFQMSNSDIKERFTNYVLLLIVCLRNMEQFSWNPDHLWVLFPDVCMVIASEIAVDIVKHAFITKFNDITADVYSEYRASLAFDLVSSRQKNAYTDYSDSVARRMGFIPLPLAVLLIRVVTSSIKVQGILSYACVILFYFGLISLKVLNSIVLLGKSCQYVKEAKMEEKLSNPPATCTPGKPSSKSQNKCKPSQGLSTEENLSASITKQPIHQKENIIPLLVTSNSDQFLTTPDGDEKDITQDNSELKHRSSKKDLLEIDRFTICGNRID
Sequence of UniProt Q9C0B7 (Q9C0B7 whole entry, looked up): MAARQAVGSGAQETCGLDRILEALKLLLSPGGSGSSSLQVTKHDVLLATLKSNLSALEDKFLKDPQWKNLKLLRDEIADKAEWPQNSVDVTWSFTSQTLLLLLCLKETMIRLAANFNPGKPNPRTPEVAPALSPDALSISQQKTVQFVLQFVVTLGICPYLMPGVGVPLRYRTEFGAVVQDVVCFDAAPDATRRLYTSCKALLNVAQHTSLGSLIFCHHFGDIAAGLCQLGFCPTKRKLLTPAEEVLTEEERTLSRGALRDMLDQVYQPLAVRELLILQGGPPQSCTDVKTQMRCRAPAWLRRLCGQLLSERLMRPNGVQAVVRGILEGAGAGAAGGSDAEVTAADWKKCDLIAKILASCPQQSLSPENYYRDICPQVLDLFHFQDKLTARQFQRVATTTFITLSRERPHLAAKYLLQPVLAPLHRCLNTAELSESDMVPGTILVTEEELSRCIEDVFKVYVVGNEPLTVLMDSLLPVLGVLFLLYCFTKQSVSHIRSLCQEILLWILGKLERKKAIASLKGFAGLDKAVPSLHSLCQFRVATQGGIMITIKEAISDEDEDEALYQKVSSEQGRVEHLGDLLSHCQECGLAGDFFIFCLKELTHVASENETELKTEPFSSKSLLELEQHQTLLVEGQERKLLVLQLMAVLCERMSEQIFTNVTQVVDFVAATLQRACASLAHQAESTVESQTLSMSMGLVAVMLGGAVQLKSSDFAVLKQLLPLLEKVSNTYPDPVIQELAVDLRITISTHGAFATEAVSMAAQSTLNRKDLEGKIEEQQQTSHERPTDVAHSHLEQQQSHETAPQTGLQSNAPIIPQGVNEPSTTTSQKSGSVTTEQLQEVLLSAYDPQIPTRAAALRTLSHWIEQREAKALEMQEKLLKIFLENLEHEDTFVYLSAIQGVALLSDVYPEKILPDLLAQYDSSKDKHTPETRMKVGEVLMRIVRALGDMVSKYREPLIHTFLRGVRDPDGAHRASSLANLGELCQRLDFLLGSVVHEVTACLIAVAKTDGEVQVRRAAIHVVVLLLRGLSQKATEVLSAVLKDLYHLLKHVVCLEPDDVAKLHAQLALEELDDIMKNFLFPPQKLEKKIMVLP
Sequence of UniProt P52630 (P52630 whole entry, looked up): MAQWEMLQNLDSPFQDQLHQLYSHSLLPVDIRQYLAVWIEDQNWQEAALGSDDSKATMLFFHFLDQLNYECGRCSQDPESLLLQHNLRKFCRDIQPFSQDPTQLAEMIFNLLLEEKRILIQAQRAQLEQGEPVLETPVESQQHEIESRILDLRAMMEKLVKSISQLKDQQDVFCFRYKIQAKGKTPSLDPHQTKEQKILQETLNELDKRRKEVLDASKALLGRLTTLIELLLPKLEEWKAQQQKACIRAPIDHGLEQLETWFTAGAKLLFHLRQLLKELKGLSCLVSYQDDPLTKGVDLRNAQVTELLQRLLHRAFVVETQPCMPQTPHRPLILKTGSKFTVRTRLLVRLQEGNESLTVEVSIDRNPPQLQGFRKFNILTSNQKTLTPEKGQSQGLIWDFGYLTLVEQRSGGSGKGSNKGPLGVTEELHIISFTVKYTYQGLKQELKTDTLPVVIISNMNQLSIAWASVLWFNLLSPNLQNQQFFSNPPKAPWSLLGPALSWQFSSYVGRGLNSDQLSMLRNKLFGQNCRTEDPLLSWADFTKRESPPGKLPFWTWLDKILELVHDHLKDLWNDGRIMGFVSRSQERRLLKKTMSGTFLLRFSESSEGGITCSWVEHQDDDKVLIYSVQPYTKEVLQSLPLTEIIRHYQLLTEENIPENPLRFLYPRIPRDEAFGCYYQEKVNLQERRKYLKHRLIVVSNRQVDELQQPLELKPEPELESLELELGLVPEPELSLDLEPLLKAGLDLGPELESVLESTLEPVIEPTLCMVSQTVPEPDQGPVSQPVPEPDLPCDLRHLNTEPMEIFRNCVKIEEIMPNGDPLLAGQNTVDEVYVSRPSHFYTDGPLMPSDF

Row | Target | log2 fold change (erlotinib) | log2 fold change [1] | log2 fold change [2] | log2 fold change [3] | log2 fold change [4] | log2 fold change [5] | log2 fold change [6] | log2 fold change [7] | log2 fold change [8] | log2 fold change (IRAK-1-4 Inhibitor I) | log2 fold change (ibrutinib) | log2 fold change [9] | log2 fold change (ralimetinib) | log2 fold change [10] | log2 fold change [11] | log2 fold change [12] | log2 fold change [13] | log2 fold change [14] | log2 fold change [15] | log2 fold change [16]
1 | SRPK1 (UniProt Q96SB4) | 0.015 | -0.04 | 0.121 | 0.016 | 0.003 | 0.05 | 0.017 | -0.01 | 0.007 | 0.019 | 0.031 | 0.008 | -0.004 | -0.001 | -0.005 | -0.004 | -0.018 | 0.006 | -0.029 | 0.011
2 | TAPT1 (UniProt Q6NXT6) | 0 | -0.092 | 0.068 | -0.038 | -0.001 | -0.059 | -0.039 | -0.059 | 0.01 | 0.002 | 0.071 | 0.012 | -0.029 | -0.07 | 0.004 | -0.019 | -0.014 | 0.09 | -0.004 | -0.027
3 | SNRNP40 (UniProt Q96DI7) | 0.025 | 0.046 | -0.03 | -0.031 | -0.031 | 0.009 | 0.011 | 0.02 | -0.004 | 0.01 | -0.008 | 0.026 | -0.03 | -0.047 | -0.02 | 0.042 | 0.332 (active) | 0.02 | 0.069 | 0.029
4 | SSBP3 (UniProt Q9BWW4) | 0.038 | -0.09 | 0.004 | 0.026 | 0.129 | -0.048 | 0.018 | -0.054 | 0.013 | 0.041 | 0.435 (active) | -0.024 | 0 | -0.038 | -0.02 | -0.021 | -0.018 | -0.018 | 0 | 0.054
5 | TANGO6 (UniProt Q9C0B7) | 0.045 | -0.04 | 0.012 | -0.011 | 0.009 | -0.049 | -0.048 | 0.007 | 0.023 | 0.048 | -0.056 | 0.039 | 0.023 | 0.02 | -0.067 | -0.028 | -0.017 | -0.013 | -0.02 | -0.011
6 | SKA2 (UniProt Q8WVK7) | -0.006 | -0.058 | 0.014 | -0.011 | -0.042 | 0.001 | -0.081 | -0.006 | -0.019 | -0.056 | 0.037 | 0.004 | 0.016 | -0.003 | 0.014 | -0.004 | 0.032 | -0.099 | -0.011 | -0.03
7 | SYPL1 (UniProt Q16563) | 0.026 | -0.017 | -0.014 | 0.016 | 0.04 | 0.025 | 0.002 | 0.014 | 0.002 | 0.032 | 0.015 | 0.004 | 0.018 | -0.058 | 0 | -0.025 | -0.018 | 0.007 | 0.006 | -0.005
8 | STK3 isoform 2 (UniProt Q13188) | -0.009 | -0.1 | 0.012 | -0.07 | -0.001 | 0.016 | 0.181 | 0.157 | 0.031 | -0.005 | 0.11 | 0.364 | -0.001 | 0.037 | 0.026 | -0.005 | 0 | -0.025 | 0.016 | -0.073
9 | SNCA (UniProt P37840) | -0.265 | -0.037 | 0.098 | 0.025 | -0.147 | -0.02 | 0.044 | -0.056 | -0.085 | 0.019 | 0.102 | -0.148 | 0.028 | 0.02 | 0.013 | 0.036 | -0.068 | -0.042 | -0.059 | 0.028
10 | STAT2 (UniProt P52630) | -0.009 | 0.033 | -0.102 | -0.01 | 0.034 | 0.003 | -0.032 | 0.002 | 0.018 | -0.018 | 0.007 | 0.007 | 0.04 | -0.026 | -0.003 | 0.009 | -0.002 | -0.059 | 0.003 | 0.004
11 | SH3GL3 isoform 3 (UniProt Q99963) | -0.023 | -0.014 | -0.002 | -0.054 | -0.053 | -0.108 | -0.133 | 0.054 | -0.06 | -0.124 | 0.042 | -0.104 | -0.014 | 0.004 | 0.001 | -0.017 | -0.045 | 0.027 | 0.042 | -0.102
12 | SMG6 (UniProt Q86US8) | -0.038 | 0.026 | 0.012 | 0.009 | 0.021 | 0 | -0.092 | -0.04 | -0.005 | 0.026 | 0.071 | -0.061 | 0.034 | -0.016 | 0.012 | 0.074 | 0.006 | 0.004 | 0.047 | 0.059
13 | SRM (UniProt P19623) | -0.006 | 0.039 | 0.017 | -0.001 | 0.014 | 0.004 | -0.003 | 0.017 | 0.027 | 0.007 | 0.018 | 0.007 | 0.025 | -0.047 | -0.011 | -0.003 | -0.006 | 0.003 | 0 | -0.011
14 | TARBP1 (UniProt Q13395) | 0.134 | 0.047 | -0.02 | 0.051 | -0.059 | 0.044 | -0.048 | 0.007 | 0.034 | 0.084 | -0.021 | 0.036 | 0.162 | 0.03 | -0.051 | -0.027 | -0.077 | 0.002 | 0.035 | -0.036
15 | SPATS2 (UniProt Q86XZ4) | -0.012 | -0.127 | -0.042 | 0.028 | -0.007 | 0.017 | -0.081 | 0.063 | 0.043 | -0.066 | -0.06 | -0.069 | -0.018 | 0.03 | 0.111 | 0.077 | -0.061 | -0.007 | -0.046 | -0.001
